{"source": "PubChem BioAssay (Tox21)", "note": "“And” between values parts separate entries of the source, which are not always exact repeats. Identical values can stand only once. Records with an inconclusive call do not appear. Unmarked numbers belong to inactive results. The source made the active and inactive calls. The call rests on the fitted dose curve. On the % scale 0 is the no-effect control and ±100 the full control effect; potency means the concentration at half of the fitted maximal effect.", "data": [{"test": "Nuclear factor erythroid 2-related factor 2/antioxidant responsive element (Nrf2/ARE) small molecule agonists: luciferase reporter gene qHTS assay in human keratinocytes (AID 1919969); further: nearly all actives have a fitted effect of over 35% in size", "conditions": "KeratinoSens HaCaT ARE-luciferase, luminescence, 24 h; series mostly up to 92.4 µM; activity, positive = activation: at the top concentration", "description": "National Center for Advancing Translational Sciences [NCATS]\nDivision of Preclinical Innovation [DPI]\nU.S. Environmental Protection Agency [EPA]\nNational Institutes of Environmental Health Sciences [NIEHS]\nNational Toxicology Program [NTP]\nU.S. Food and Drug Administration [FDA]\nOxidative stress has been implicated in the pathogenesis of a variety of diseases ranging from cancer to neurodegeneration. The antioxidant response element (ARE) signaling pathway plays an important role in the amelioration of oxidative stress. The KeratinoSens (Givaudan, Switzerland) is an in vitro test method which quantifies luciferase induction as a measure of activation of Keap1-Nrf2-antioxidationt/electrophile response element (ARE) dependant pathway in HaCaT human keratinocytes stably transfected with a selectable plasmid. The KeratinoSens assay is a cell-based assay with a reporter cell line to detect potential skin sensitizers by their ability to induce the Nrf2/ARE-response. The activation of the report gene under culture conditions can be detected by ONE-Glo Luciferase Assay System (Promega, Madison, WI). This cell line has been used to screen the Tox21 10K compound library to identify agonists that induce oxidative stress. The cytotoxicity of the Tox21 compound library against the KS-ARE cell line was tested in parallel by measuring the cell viability using CellTiter- Fluor assay system (Promega, Madison, WI) in the same wells.\nHaCaT derived cell line KeratinoSens were dispensed at 1,500 cells/5uL/well in 1536-well white wall/solid bottom plates using a Multidrop Combi (ThermoFisher Scientific, Waltham, MA) dispenser. After the assay plates were incubated at 37 C/5% CO2 for 5 h, 23 nL of compounds dissolved in DMSO, positive controls or DMSO only was transferred to the assay plate by a pintool workstation (Kalypsys, San Diego, CA). The plates were incubated at 37 C/5% CO2 for 23 h, followed by addition of 1uL/well of CellTiter-Fluor reagent into the assay plates using a Flying Reagent Dispenser (Aurora Discovery, San Diego, CA) for cell viability readout that measures cytotoxicity. After 1 h incubation at 37 C/5% CO2 the fluorescence intensity was measured using a ViewLux (PerkinElmer, Shelton, CT) plate reader. Then 4uL/well of One-Glo were added using a Flying Reagent Dispenser. After the plates were incubated at room temperature for 30 min, the luminescence intensity in the assay plates was measured using ViewLux plate reader.", "values": [{"smiles": "C1CCNCC1", "activity, positive = activation": "-3.83%"}, {"smiles": "CC(C)(C)c1cc(O)ccc1O", "Potency": "24.3 µM (active) and 30.6 µM (active)"}, {"smiles": "Oc1ccc([C@H]2CNCc3c2ccc(O)c3O)cc1O", "activity, positive = activation": "-6.41% [at 42.5 µM]"}, {"smiles": "CC1(C)C(/C=C(\\Cl)C(F)(F)F)C1C(=O)OC(C#N)c1cccc(Oc2ccccc2)c1", "note": "(stereo not given)", "activity, positive = activation": "0.481%"}, {"smiles": "Nc1ccc([N+](=O)[O-])cc1Cl", "activity, positive = activation": "-6.11%"}, {"smiles": "CO/N=C(/C(=O)OC)c1ccccc1COc1ccccc1C", "activity, positive = activation": "-8.92%"}, {"smiles": "Oc1cc(Cl)cc(Cl)c1", "activity, positive = activation": "12%"}, {"smiles": "CC(C)O.CC(C)O.OCCN(CCO)CCO.OCCN(CCO)CCO.[Ti]", "activity, positive = activation": "-15.6%"}, {"smiles": "Clc1cc(Cl)c(Cl)c(Cl)c1", "activity, positive = activation": "6.26%"}, {"smiles": "CCS(=O)(=O)C(C)(C)S(=O)(=O)CC", "activity, positive = activation": "-7.97% [at 42.5 µM]"}, {"smiles": "CNC(C)Cc1ccccc1OC", "note": "(stereo not given)", "activity, positive = activation": "2.64% [at 42.5 µM]"}, {"smiles": "C/C(=C\\c1ccccc1)[N+](=O)[O-]", "Potency": "15.4 µM (active)"}, {"smiles": "ClCCCCCCCl", "activity, positive = activation": "-8.14%"}, {"smiles": "CCOP(=O)(NC(C)C)Oc1ccc(SC)c(C)c1", "note": "(stereo not given)", "Potency": "15.4 µM (active)"}, {"smiles": "NC(=O)C(Cl)Cl", "activity, positive = activation": "-2%"}, {"smiles": "COC(=O)c1ccccc1S(=O)(=O)NC(=O)Nc1nc(C)cc(C)n1", "activity, positive = activation": "-3.76%"}, {"smiles": "CCC1CCC(=O)O1", "note": "(stereo not given)", "activity, positive = activation": "-10.2%"}, {"smiles": "CN1C(=O)COc2c(C(=O)NC3CN4CCC3CC4)cc(Cl)cc21", "note": "(stereo not given)", "activity, positive = activation": "-8.72% [at 42.5 µM]"}, {"smiles": "CON(C)C(=O)Nc1ccc(Br)cc1", "activity, positive = activation": "7.3%"}, {"smiles": "Clc1c(Cl)c(Cl)c(Cl)c(Cl)c1Cl", "activity, positive = activation": "1.26% [at 8.39 µM]"}, {"smiles": "C=CC(=C)C", "activity, positive = activation": "-1.89%"}, {"smiles": "CCCOc1nn(C(=O)NS(=O)(=O)c2ccccc2C(=O)OC)c(=O)n1C", "Potency": "68.3 µM (active)"}, {"smiles": "CC(C)[C@@H](Nc1ccc(C(F)(F)F)cc1Cl)C(=O)OC(C#N)c1cccc(Oc2ccccc2)c1", "note": "(stereo not given in full)", "activity, positive = activation": "23.5%"}, {"smiles": "CN1COCN(Cc2cnc(Cl)s2)/C1=N\\[N+](=O)[O-]", "activity, positive = activation": "-9.92%"}, {"smiles": "C=CC(=O)NCNC(=O)C=C", "Potency": "61.1 µM (active)"}, {"smiles": "Fc1ccc(C2(Cn3cncn3)OC2c2ccccc2Cl)cc1", "note": "(stereo not given)", "activity, positive = activation": "-14.7%"}, {"smiles": "CCCCCCCCCCCCN(C)C", "activity, positive = activation": "-22.5%"}, {"smiles": "COP(=O)(OC)O/C(=C\\Cl)c1cc(Cl)c(Cl)cc1Cl", "Potency": "68.6 µM (active)"}, {"smiles": "CCC(C)(C)O", "activity, positive = activation": "-2.9%"}, {"smiles": "CCCN(CCC)c1c([N+](=O)[O-])cc(C(F)(F)F)cc1[N+](=O)[O-]", "Potency": "19.3 µM (active) and 61.1 µM (active)"}, {"smiles": "Nc1ccc(Cl)cc1C(=O)c1ccccc1", "activity, positive = activation": "4.74%"}, {"smiles": "CC(=O)NC1CCSC1=O", "note": "(stereo not given)", "activity, positive = activation": "0.0586% [at 42.5 µM]"}, {"smiles": "Cc1c(F)c(F)c(COC(=O)C2C(/C=C(\\Cl)C(F)(F)F)C2(C)C)c(F)c1F", "note": "(stereo not given)", "Potency": "30.6 µM (active)"}, {"smiles": "c1ccc2c(c1)OCC(C1=NCCN1)O2", "note": "(stereo not given)", "Potency": "23.7 µM (active)"}, {"smiles": "CCSC(=O)N(CC)C1CCCCC1", "activity, positive = activation": "-1.26%"}, {"smiles": "CCCN", "activity, positive = activation": "-2.04%"}, {"smiles": "CNCC(=O)c1ccc(O)c(O)c1", "activity, positive = activation": "4.3% [at 42.5 µM]"}, {"smiles": "ClCc1ccc(Cl)cc1Cl", "activity, positive = activation": "0.596%"}, {"smiles": "O=C(N[C@H]1N=C(c2ccccc2F)c2cccc3c2N(CC3)C1=O)c1cc2ccccc2[nH]1", "activity, positive = activation": "-11.8% [at 42.5 µM]"}, {"smiles": "c1ccc2c(c1)Sc1ccccc1N2CC1CN2CCC1CC2", "note": "(stereo not given)", "activity, positive = activation": "-39.5% [at 42.5 µM]"}]}]}
